PubChem BioAssay (NCATS)
Records with an inconclusive call do not appear. Active and inactive are the calls of the source. Unless noted, calls come from the whole dose curve; as a rule, active = well fitted curve in the direction sought with a large enough effect; inconclusive = small, poorly fitted or top-dose-only effect, or another doubt; inactive = no such curve, though single readings can be large; an effect the other way counts as inactive or inconclusive.

What was measured:
[1] = AP1 Signaling Pathway (AID 357; active = well fitted curve in either direction with a large enough effect, not every such curve was filed as active;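 note: ME-180 reporter cells stimulated with EGF at its EC50 level; % is set by controls: 0 for no effect and ±100 for the full control effect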); details: ME-180 AP-1-bla reporter, EGF-induced, beta-lactamase ratio, 5 h; at 7.69 µM (top of the series) unless noted
Method in brief: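 In this screen, ME-180 cells in Opti-MEM with 0.5% dialyzed FBS received EC50 EGF and compound titrations for 5 h. AP-1 reporter beta-lactamase was detected via CCF4 ratio, giving AC50 for positive and negative modulators.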

[2] = target: Cytochrome P450 1A2 (Homo sapiens) (UniProt P05177); experiment: p450-cyp1a2 (AID 410; calls by dose curve; note: potency is the fitted concentration of half-maximal effect;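 for activity change, negative = inhibition: -100% = full effect of reference inhibitor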)
Method in brief: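 Luminescent readout of luciferin formed from Luciferin-ME by human CYP1A2; data normalized against complete inhibition by 57 uM furafylline. Enzyme 20nM, substrate 100uM at Km, 100mM KPO4 buffer, 60 min reaction at room temperature.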

[3] = NFAT Signaling Pathway (AID 444; active = well fitted curve in either direction with a large enough effect, not every such curve was filed as active;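 note: carbachol stimulus at about its EC50 of 1 µM final; % is set by controls: 0 for no effect and ±100 for the full control effect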); details: Jurkat NFAT-bla M1, carbachol, beta-lactamase ratio, 5 h; at 7.69 µM (top of the series) unless noted
Method in brief: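 Read-out: CCF4 FRET ratio (460 nm/530 nm) after 1 h RT dye loading, used for %activity and AC50 from titration series. Cells: Jurkat NFAT-β-lactamase/M1 line, treated with compound plus 1 uM carbachol for 5 h, 37 °C.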

[4] = target: Glucocorticoid receptor (Homo sapiens) (UniProt P04150); experiment: GR-GFP Redistribution (AID 450;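 active = compounds whose dose series gives a full or clear partial fitted curve of increased nuclear translocation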; note: potency is the fitted concentration of half-maximal effect); details: U2OS GR-GFP nuclear translocation, laser cytometry, 2 h
[5] = target: Glucocorticoid receptor (Homo sapiens) (UniProt P04150); experiment: GR-EFC Redistribution (AID 451; calls by dose curve; note: potency is the fitted concentration of half-maximal effect); details: CHO-K1 GR-EFC translocation, beta-gal luminescence, 2 h
Method in brief: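 Translocation of GR-ED fusion to nuclear EA restores b-gal, read by luminescence after 1 h room-temperature detection. Engineered CHO-K1 biosensor cells, 1,000/well, exposed 2 h at 37 C to titrations up to 46 uM final.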

[6] = target: 3',5'-cyclic-AMP phosphodiesterase 4B (Homo sapiens) (UniProt Q07343); experiment: qHTS Assay for Inhibitors of PDE-IV (AID 607; active = well fitted activation curve with a large enough effect in the main read-out, with a control signal flat, not every such curve was filed as active; note: % of control where 0% means no effect)
Method in brief: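 HEK293 ACTOne cells with CNG channel (1000/well), endogenous PDE4; membrane potential dye, compounds up to 22.9 uM final. Fluorescence Ex 535/Em 590; RO 20-1724 (100 uM final) as reference.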

[7] = target: Guanine nucleotide-binding protein G(i) subunit alpha-1 (Homo sapiens) (UniProt P63096); experiment: qHTS Assay for Inhibitors of RGS12 GoLoco Motif Activity (Green Fluorophore) (AID 879);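 note: 0% = labeled peptide with Gαi1 and full inhibition = labeled peptide alone without protein; negative values mean loss of peptide binding seen as reduced polarization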
Method in brief: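 Fluorescence polarization assay: 50 nM Gαi1 with 10 nM FITC-labeled RGS12 GoLoco peptide in 10 mM Tris pH 7.5, 150 mM NaCl, 0.1 mM GDP, 0.05% NP40, 10 min at room temperature with compound.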

[8] = qHTS Assay for Identification of Small Molecule Agonists for Thrombopoietin (TPO) Signaling Pathway (AID 917); note: % is set by controls: 0 for no effect and ±100 for the full control effect
Method in brief: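 IL-3-dependent murine pro-B Ba/F3 cells, stably transfected with human TPO receptor and GpIIb-promoter luciferase, are incubated 24 hrs at 37 C with test compound and 26 pM TPO; luciferase signal is read after 10 min at room temperature.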

[9] = target: Muscarinic acetylcholine receptor M1 (Rattus norvegicus) (UniProt P08482); experiment: qHTS Assay for Antagonists of Acetylcholine Muscarinic M1 Receptor: Kinetic Measurement of Intracellular Calcium Response (AID 943);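 note: Fluo-4 calcium signal as peak divided by basal fluorescence over 4 min; nearly all actives have a fitted effect of over 75% in size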
Method in brief: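 Rat M1-CHO cells, 2000/well, overnight → Fluo-4 no-wash dye with probenecid, 1 h 37C → compound 10 min, room temp → basal read 6 s → carbachol EC80 (100 nM) → 4 min kinetic read; peak/basal.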

[10] = target: Muscarinic acetylcholine receptor M1 (Rattus norvegicus) (UniProt P08482); experiment: qHTS Assay for Antagonists of Acetylcholine Muscarinic M1 Receptor: Measurement of IP-One Response (AID 944); note: nearly all actives have a fitted effect of over 75% in size
Method in brief: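 M1-CHO (rat), 2000 cells/well, overnight recovery; cpd 10 min; carbachol EC80 (200 nM), 30 min, HEPES buffer + 50 mM LiCl pH 7.4; IP-One HTRF, Ex 337, Em 620/665 nm.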

[11] = target: Pyruvate kinase (Leishmania mexicana) (UniProt Q27686); experiment: qHTS Validation Assay for Inhibitors of Leishmania Mexicana Pyruvate Kinase (AID 945);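 note: 0% = DMSO only neutral control wells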
Method in brief: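 The enzyme is a highly purified E451W mutant of LmPYK used at 0.2 nM. It converts 0.5 mM PEP and 0.1 mM ADP over 1 h at room temperature; product ATP is quantified by luciferase luminescence relative to DMSO controls.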

[12] = target: Pyruvate kinase PKM (Homo sapiens) (UniProt P14618); experiment: qHTS Assay for Activators of Human Muscle Pyruvate Kinase (AID 954; active = well fitted curve in the direction sought with a large enough effect, not every such curve was filed as active;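 note: 0% = uninhibited enzyme and -100% = no enzyme or full thiadiazolimine inhibition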)
Method in brief: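 Purified human PKM2 (0.1 nM) with 0.5 mM PEP (Km) and 0.1 mM ADP in 50 mM imidazole pH 7.2, KCl, MgCl2, 1 h at room temperature; ATP formed read by coupled luciferase luminescence. Normalized to no-enzyme/110 uM thiadiazolimine inhibition; 0.3 nM enzyme column for activation.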

[13] = target: Alpha-galactosidase A (Homo sapiens) (UniProt P06280); experiment: Counterscreen for Glucocerebrosidase Inhibitors: qHTS Assay for Human alpha-Galactosidase at pH 4.5 (AID 992); note: 0% is about no effect
Method in brief: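 Human enzyme (2 nM) with 80 uM 4-methylumbelliferyl alpha-D-galactopyranoside in 50 mM citric acid, 0.005% Tween-20, pH 4.5, 20 min at room temperature. Compounds 0.7 nM–77 uM; fluorescence Ex 365/Em 440 after pH 10 stop; AC50 from Hill fits.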

[14] = target: alpha-glucosidase (Oryza sativa, rice) (UniProt Q653V4); experiment: Counterscreen for Glucocerebrosidase Inhibitors: qHTS Assay for Rice alpha-Glucosidase at pH 5.0 (AID 997);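 note: 0% = full activity with enzyme and -100% = basal without enzyme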
Method in brief: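 Rice alpha-glucosidase (4 nM final) with 400 uM 4-methylumbelliferyl-alpha-D-glucopyranoside in citrate buffer pH 5.0, 20 min at room temperature, stopped at pH 10; fluorescence 365/440 nm, compounds 0.7 nM–77 uM, AC50 from Hill fits.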

[15] = Stat Signaling Pathway (AID 446; active = well fitted curve in either direction with a large enough effect, not every such curve was filed as active;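 note: ME-180 cervical cancer cells given 40 pM IL-6 alongside compound; SIE-controlled beta-lactamase reporter measured as 460/530 nm FRET emission ratio; % is set by controls: 0 for no effect and ±100 for the full control effect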); details: ME-180 SIE beta-lactamase reporter, IL-6 stimulated, 5 h; at 7.69 µM (top of the series) unless noted
Method in brief: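 ME-180 cells carrying a SIE-driven beta-lactamase reporter are stimulated with 40 pM IL-6 for 5 h at 37C in the presence of compound. The 460/530 nm FRET substrate ratio is read after 2.5 h at RT. Data are normalised to 300 pM IL-6 and to 125 nM JAK inhibitor controls.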

[16] = target: Mitogen-activated protein kinase 10 (Mus musculus) (UniProt Q61831); experiment: JNK3 AlphaScreen Assay (AID 530; active = well fitted curve in either direction with a large enough effect, not every such curve was filed as active)
Method in brief: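 Compound titrations were preincubated 15 minutes at room temperature with substrate, antibody and pre-activated JNK3-containing HepG2 lysate. Reactions were started with 10 uM ATP and stopped with EDTA-containing bead buffer for AlphaScreen detection.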

[17] = target: Cytochrome P450 2C9 (Homo sapiens) (UniProt P11712); experiment: qHTS Assay for Inhibitors and Substrates of Cytochrome P450 2C9 (AID 883); note: % is set by controls: 0 for no effect and ±100 for the full control effect; nearly all actives have a fitted effect of over 60% in size
Method in brief: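 Turnover of Luciferin-H (100uM, KM) by 10nM human CYP2C9 was measured over 60 min at 37C with NADPH regeneration; inhibitors and some substrates reduce luminescence. Data normalized to sulphaphenazole 57uM.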

[18] = target: Cytochrome P450 2D6 (Homo sapiens) (UniProt P10635); experiment: qHTS Assay for Inhibitors and Substrates of Cytochrome P450 2D6 (AID 891);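 note: luciferin methyl ether substrate demethylated by CYP2D6 with NADPH regeneration; % is set by controls: 0 for no effect and ±100 for the full control effect; nearly all actives have a fitted effect of over 60% in size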
Method in brief: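 Human CYP2D6 (5 nM) with 30 uM Luciferin-ME EGE (at Km) in 100 mM KPO4, compound preincubated 10 min, then NADPH regeneration system for 60 min at room temperature. Luciferin read by luminescence; normalized to 1.43 uM quinidine.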

[19] = target: Cytochrome P450 2C19 (Homo sapiens) (UniProt P33261); experiment: qHTS Assay for Inhibitors and Substrates of Cytochrome P450 2C19 (AID 899); note: nearly all actives have a fitted effect of over 60% in size; note: potency is the fitted concentration of half-maximal effect
Method in brief: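 Reactions contain 5nM enzyme, 10uM Luciferin-H EGE (KM) and 50mM KPO4; compound preincubates 10 min at 37C, NADPH regeneration starts turnover for 60 min. Luminescence after detection reagent gives activity.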

[20] = target: Cytochrome P450 3A4 (Homo sapiens) (UniProt P08684); experiment: qHTS Assay for Activators of Cytochrome P450 3A4 (AID 885); note: nearly all actives have a fitted effect of over 65% in size
Method in brief: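 Human CYP3A4 (20 nM) with Luciferin-PPXE at 25 uM (its KM) in 200 mM KPO4; 10 min compound preincubation, then NADPH regeneration and 60 min reaction at RT. Luciferin read by luminescence; normalized to 57 uM ketoconazole full inhibition.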

Guanine nucleotide-binding protein G(i) subunit alpha-1 (Homo sapiens), sequence (P63096 whole entry, looked up): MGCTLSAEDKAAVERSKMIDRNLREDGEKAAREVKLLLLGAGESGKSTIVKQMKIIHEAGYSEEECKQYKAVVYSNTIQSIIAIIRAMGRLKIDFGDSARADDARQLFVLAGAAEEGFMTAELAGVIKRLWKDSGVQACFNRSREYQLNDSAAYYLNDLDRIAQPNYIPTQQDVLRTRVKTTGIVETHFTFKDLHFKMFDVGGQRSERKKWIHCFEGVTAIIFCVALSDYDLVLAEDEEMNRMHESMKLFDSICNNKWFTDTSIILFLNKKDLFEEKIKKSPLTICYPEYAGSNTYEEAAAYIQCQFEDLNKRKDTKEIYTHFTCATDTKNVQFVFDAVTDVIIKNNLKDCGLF
Glucocorticoid receptor (Homo sapiens), sequence (P04150 whole entry, looked up, the tested form may be a part): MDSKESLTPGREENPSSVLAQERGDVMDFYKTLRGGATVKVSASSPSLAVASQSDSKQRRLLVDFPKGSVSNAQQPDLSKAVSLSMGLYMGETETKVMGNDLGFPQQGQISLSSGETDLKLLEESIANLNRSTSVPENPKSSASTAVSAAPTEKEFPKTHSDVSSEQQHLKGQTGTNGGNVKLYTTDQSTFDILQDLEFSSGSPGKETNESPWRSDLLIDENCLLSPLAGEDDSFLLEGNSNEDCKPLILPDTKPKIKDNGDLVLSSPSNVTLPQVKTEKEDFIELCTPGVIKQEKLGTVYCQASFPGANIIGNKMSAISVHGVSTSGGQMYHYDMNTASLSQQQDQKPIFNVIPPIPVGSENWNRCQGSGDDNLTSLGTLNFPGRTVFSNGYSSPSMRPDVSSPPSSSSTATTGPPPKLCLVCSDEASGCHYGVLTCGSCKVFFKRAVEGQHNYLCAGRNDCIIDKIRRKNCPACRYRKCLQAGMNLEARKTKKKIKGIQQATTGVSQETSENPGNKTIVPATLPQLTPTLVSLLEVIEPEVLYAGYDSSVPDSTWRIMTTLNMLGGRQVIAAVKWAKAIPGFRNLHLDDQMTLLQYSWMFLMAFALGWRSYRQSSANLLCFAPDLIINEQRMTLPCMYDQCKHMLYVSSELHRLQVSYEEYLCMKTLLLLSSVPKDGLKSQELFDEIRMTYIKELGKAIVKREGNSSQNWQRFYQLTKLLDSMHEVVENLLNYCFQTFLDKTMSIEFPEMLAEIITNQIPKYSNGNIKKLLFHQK
3',5'-cyclic-AMP phosphodiesterase 4B (Homo sapiens), sequence (Q07343 whole entry, looked up): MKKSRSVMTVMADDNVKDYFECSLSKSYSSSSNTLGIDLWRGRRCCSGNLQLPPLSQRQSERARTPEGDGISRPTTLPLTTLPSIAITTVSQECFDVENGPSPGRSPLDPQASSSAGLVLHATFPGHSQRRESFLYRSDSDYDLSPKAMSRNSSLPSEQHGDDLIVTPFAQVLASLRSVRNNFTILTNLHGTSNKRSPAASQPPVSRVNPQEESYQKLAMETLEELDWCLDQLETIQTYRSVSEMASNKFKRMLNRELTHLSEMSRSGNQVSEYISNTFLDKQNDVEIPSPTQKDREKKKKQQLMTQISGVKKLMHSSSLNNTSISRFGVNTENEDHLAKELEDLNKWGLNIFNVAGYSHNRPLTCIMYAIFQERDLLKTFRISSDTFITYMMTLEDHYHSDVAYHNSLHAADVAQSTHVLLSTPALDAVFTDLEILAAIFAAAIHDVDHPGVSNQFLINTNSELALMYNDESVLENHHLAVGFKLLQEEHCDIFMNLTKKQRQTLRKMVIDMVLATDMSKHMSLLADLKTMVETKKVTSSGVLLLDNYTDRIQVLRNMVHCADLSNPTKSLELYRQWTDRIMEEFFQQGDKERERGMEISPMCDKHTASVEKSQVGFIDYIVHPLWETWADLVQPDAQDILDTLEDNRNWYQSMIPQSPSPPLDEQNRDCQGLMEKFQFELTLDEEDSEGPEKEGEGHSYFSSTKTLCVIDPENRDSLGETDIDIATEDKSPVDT
Pyruvate kinase PKM (Homo sapiens), sequence (P14618 whole entry, looked up): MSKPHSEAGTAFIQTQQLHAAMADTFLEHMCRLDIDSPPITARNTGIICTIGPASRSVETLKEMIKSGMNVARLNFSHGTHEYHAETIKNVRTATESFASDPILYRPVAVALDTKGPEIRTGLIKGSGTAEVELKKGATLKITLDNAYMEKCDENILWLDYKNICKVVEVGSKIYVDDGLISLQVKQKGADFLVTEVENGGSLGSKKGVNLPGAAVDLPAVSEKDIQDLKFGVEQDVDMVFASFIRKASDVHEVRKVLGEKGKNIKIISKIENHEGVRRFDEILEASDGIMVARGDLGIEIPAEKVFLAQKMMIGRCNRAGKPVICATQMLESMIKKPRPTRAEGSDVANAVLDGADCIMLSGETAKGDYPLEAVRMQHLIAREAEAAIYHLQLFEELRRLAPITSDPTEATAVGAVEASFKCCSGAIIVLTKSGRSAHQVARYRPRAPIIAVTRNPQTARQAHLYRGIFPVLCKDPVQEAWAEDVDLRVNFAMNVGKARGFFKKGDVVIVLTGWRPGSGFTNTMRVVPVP
Muscarinic acetylcholine receptor M1 (Rattus norvegicus), sequence (P08482 whole entry, looked up): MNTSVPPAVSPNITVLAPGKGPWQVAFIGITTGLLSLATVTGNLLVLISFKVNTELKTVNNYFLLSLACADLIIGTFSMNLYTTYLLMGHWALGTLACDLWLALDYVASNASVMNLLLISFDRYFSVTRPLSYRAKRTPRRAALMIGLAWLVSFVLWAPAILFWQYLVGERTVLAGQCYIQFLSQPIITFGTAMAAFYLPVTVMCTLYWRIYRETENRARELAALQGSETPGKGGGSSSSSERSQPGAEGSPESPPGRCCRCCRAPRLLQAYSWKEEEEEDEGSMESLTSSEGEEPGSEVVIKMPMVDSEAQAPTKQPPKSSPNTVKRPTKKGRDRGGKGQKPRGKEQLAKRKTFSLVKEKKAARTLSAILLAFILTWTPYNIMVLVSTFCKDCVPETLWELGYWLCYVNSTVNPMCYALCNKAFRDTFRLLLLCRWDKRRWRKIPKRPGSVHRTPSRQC
Pyruvate kinase (Leishmania mexicana), sequence (Q27686 2-499 E452W): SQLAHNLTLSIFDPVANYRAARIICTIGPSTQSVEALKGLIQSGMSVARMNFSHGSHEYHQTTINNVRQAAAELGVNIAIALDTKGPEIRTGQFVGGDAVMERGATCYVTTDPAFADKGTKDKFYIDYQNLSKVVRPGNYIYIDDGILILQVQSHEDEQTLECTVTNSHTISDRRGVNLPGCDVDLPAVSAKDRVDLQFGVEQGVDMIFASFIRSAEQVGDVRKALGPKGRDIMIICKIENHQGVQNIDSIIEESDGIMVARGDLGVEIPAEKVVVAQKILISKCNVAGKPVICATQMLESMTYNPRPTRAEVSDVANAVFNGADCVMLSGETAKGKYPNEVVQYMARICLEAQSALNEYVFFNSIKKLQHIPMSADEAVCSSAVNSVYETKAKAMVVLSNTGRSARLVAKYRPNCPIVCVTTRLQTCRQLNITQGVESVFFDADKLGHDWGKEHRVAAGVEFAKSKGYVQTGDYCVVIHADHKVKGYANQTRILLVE
Alpha-galactosidase A (Homo sapiens), sequence (P06280 whole entry, looked up): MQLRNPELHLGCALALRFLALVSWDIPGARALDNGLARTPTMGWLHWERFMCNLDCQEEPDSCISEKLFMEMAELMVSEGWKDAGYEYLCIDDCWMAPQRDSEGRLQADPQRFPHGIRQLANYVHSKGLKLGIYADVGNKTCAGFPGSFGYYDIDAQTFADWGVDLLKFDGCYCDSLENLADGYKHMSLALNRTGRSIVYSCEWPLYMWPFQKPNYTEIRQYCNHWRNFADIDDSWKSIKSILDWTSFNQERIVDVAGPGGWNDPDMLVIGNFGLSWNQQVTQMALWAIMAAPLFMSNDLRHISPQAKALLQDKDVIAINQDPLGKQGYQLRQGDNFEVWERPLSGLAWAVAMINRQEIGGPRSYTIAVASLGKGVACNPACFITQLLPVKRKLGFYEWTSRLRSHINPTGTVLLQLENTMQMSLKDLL
Cytochrome P450 1A2 (Homo sapiens), sequence (P05177 whole entry, looked up): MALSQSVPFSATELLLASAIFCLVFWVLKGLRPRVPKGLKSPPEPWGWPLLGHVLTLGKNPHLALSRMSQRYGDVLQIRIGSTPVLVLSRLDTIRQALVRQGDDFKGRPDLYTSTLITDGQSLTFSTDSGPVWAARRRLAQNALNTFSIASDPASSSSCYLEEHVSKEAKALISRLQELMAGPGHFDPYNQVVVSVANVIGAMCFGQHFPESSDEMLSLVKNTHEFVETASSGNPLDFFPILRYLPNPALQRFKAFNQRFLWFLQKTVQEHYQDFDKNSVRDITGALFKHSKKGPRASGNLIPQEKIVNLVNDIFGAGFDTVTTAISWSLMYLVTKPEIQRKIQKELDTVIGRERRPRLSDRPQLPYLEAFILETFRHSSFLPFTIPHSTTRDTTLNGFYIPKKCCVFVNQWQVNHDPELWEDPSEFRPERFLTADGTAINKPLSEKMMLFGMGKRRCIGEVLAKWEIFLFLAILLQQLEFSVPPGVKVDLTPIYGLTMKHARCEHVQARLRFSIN
Cytochrome P450 2C19 (Homo sapiens), sequence (P33261 whole entry, looked up): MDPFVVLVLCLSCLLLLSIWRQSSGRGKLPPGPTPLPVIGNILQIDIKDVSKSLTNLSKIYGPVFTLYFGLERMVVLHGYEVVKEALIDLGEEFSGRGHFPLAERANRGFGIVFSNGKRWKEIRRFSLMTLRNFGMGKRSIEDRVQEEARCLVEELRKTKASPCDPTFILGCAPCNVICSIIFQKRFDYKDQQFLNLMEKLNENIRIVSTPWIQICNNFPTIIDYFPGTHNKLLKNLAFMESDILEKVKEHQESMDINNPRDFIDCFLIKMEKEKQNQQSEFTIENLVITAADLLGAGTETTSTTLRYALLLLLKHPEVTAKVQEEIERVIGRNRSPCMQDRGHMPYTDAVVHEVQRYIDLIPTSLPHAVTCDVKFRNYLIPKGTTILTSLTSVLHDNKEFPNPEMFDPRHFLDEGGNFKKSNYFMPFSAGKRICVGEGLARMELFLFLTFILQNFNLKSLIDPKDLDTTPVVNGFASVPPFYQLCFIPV

Cc1ccccc1CNc1ncnc2c1ncn2[C@@H]1O[C@@H](CO)[C@H](O)[C@@H]1O
inactive: activity change, negative = inhibition [1] 0.479% [at 38 µM] | Potency [2] | activity change, negative = inhibition [3] 10.4% [at 38 µM] | Potency [4] > 46 µM | Potency [5] > 46 µM | Potency [6] | outcome [7] | outcome [8] | Potency [9] | Potency [10] | outcome [11] | outcome [12] | outcome [13] | Potency [14]

O=c1[nH]c(=O)n([C@H]2C[C@H](O)[C@H](CO)O2)cc1Br
inactive: activity change, negative = inhibition [1] 14.9% [at 38 µM] | Potency [2] | activity change, negative = inhibition [3] 2.6% [at 38 µM] | activity, negative = inhibition [15] 4.48% [at 38 µM] | Potency [16] | Potency [6] | Potency [17] | Potency [18] | Potency [19]

CN(C)C(=O)/N=N\C(=O)N(C)C
inactive: activity change, negative = inhibition [1] 9.37% [at 38 µM] | Potency [2] | activity change, negative = inhibition [3] -14.2% [at 38 µM] | Potency [4] > 46 µM | Potency [5] > 46 µM | Potency [16] | Potency [6] | outcome [7] | Potency [9] | Potency [10] | outcome [11] | outcome [12] | outcome [13] | Potency [14]

O=C1C(=O)c2ccccc2C(O)=C1C(C1=C(O)c2ccccc2C(=O)C1=O)c1ccc(Cl)cc1
active: Potency [2] 3.98 µM | Potency [19] 3.98 µM
inactive: activity change, negative = inhibition [1] -18% | activity change, negative = inhibition [3] -12.1% | Potency [4] > 46 µM | Potency [5] > 9.22 µM | Potency [16] | Potency [6] | Potency [20]

C[C@@H]1C[C@@H]2[C@H]3CCC4=CC(=O)C=C[C@]4(C)[C@]3(Cl)[C@@H](O)C[C@@]2(C)[C@@]1(O)C(=O)CO
inactive: activity change, negative = inhibition [1] 12.5% [at 38 µM] | Potency [2] | activity change, negative = inhibition [3] 6.53% [at 38 µM] | activity, negative = inhibition [15] 3.18% [at 38 µM] | Potency [16] | Potency [6] | outcome [7] | outcome [8] | outcome [11] | outcome [12] | outcome [13] | Potency [14]

C[C@@H]1C[C@H]2[C@H]3C[C@@H](F)C4=CC(=O)C=C[C@]4(C)[C@@]3(Cl)[C@@H](O)C[C@@]2(C)[C@@H]1C(=O)COC(=O)C(C)(C)C
inactive: activity change, negative = inhibition [1] -11.4% [at 17.2 µM] | Potency [2] | activity change, negative = inhibition [3] -26.1% [at 17.2 µM] | activity, negative = inhibition [15] -9.29% [at 17.2 µM] | Potency [16] | Potency [6] | Potency [20]

Cc1ccc(SCN2CCCCC2)cc1 (tested in a mixture with another compound)
inactive: activity change, negative = inhibition [1] -5.94% | activity change, negative = inhibition [3] 16.7% | Potency [4] > 46 µM | Potency [5] > 9.22 µM | Potency [16] | Potency [6]
active: Potency [2] 3.98 µM
